Where “and” joins values, the source holds several entries; their conditions need not be identical. Equal entries are not always repeated. Results filed as inconclusive are left out. Where a call stands in place of a potency, no number is given. Where a structure was tested more than once in an assay, its records may differ in their call. Calls of active or inactive are those of the source. Unless noted, calls come from the whole dose curve; as a rule, active = well fitted curve in the direction sought with a large enough effect in the repeat runs; inconclusive = weak or mixed curves; inactive = no such curve, though single readings can be large; an effect the other way counts as inactive or inconclusive.
Assays:
[1] = qHTS assay for small molecule agonists of the p53 signaling pathway (AID 651631; calls by dose curve; note: nearly all actives have a fitted effect of over 15% in size; note: potency is the fitted concentration of half-maximal effect)
Summary of the method: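 Stably transfected HCT-116 cells (beta-lactamase behind p53 response elements) get compounds after a 5 h settling period; 16 h later at 37 °C, FRET substrate is loaded and fluorescence read after 2 h.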

[2] = qHTS assay for small molecules that induce genotoxicity in human embryonic kidney cells expressing luciferase-tagged ATAD5 (AID 651632); note: nearly all actives have a fitted effect of over 15% in size; note: potency is the fitted concentration of half-maximal effect
Summary of the method: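 A rise in luciferase signal from ATAD5-tagged HEK293T cells marks genetic stress. Cells were exposed to compounds for 16 hr at 37C, 5% CO2, then luciferase was quantified after a 30 min room-temperature incubation with Amplite.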

[3] = qHTS assay for small molecule agonists of the p53 signaling pathway - cell viability (AID 651633; calls by dose curve;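 note: p53RE-bla HCT reporter cells with a stable beta-lactamase p53 reporter; series mostly up to about 83 µM; nearly all actives have a fitted effect of over 30% in size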)
Summary of the method: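 p53RE-bla cells, seeded at 4,000 per well and rested 5 h at 37 C/5% CO2, received compounds in DMSO for 16 h at 37 C. CellTiter-Glo was then added, and luminescence was read after 30 min at room temperature to gauge cytotoxicity.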

[4] = qHTS assay for small molecules that induce genotoxicity in human embryonic kidney cells expressing luciferase-tagged ATAD5 - cell viability (AID 651634; calls by dose curve; note: nearly all actives have a fitted effect of over 25% in size)
Summary of the method: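 Cytotoxicity counter-readout: after 15.5 hr compound treatment at 37C, live-cell protease activity in ATAD5-luciferase HEK293T cells measured by CellTiter-Fluor fluorescence, 30 min development at 37C.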

[5] = qHTS assay for small molecule disruptors of the mitochondrial membrane potential - cell viability (AID 720634; calls by dose curve;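 note: human HepG2 liver cancer cells; series mostly up to about 83 µM; nearly all actives have a fitted effect of over 20% in size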)
Summary of the method: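 Cytotoxicity was quantified from ATP content by CellTiter-Glo luminescence in the same wells as the MMP dye read-out. HepG2 (2,000 cells/well) were plated overnight and exposed to compounds for 1 hr at 37 C.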

[6] = qHTS assay for small molecule disruptors of the mitochondrial membrane potential (AID 720635); note: potency is the fitted concentration of half-maximal effect
Summary of the method: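 HepG2 cells (2,000/well) attached overnight at 37C, then took compound for 1 hr at 37C, 5% CO2. Mito-MPS dye was added for 30 min; fluorescence was read at 490/535 nm (monomers) and 540/590 nm (aggregates).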

[7] = qHTS assay to test for compound auto fluorescence at 590 nm (red) in HepG2 cells (AID 720674)
Summary of the method: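 Rose Bengal sodium served as the red fluorophore standard. HepG2 monolayers (overnight attachment, MEM with 10% FBS) were exposed to test compounds for 1 hr at 37 C and read at Ex 540/Em 590 nm.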

[8] = qHTS assay to test for compound auto fluorescence at 535 nm (green) in HepG2 cells (AID 720675)
[9] = qHTS assay to test for compound auto fluorescence at 460 nm (blue) in HEK293 cells (AID 720678)
Summary of the method: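 Cells were seeded and left to adhere for 4-5 hr at 37C. Compounds were then pin-transferred. After an overnight incubation at 37C under 5% CO2, intrinsic fluorescence at 405/460 nm was measured and referenced to triamterene.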

[10] = qHTS assay to test for compound auto fluorescence at 590 nm (red) in HEK293 cells (AID 720679)
Summary of the method: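 Each well held 2,000 HEK293 cells in medium containing 10% dialyzed FBS. Following 4-5 hr attachment at 37C, 23 nL test compound or DMSO was added; plates sat overnight, and red fluorescence (540/590nm) was recorded.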

[11] = qHTS assay to test for compound auto fluorescence at 535 nm (green) in HEK293 cells (AID 720680)
[12] = qHTS assay to test for compound auto fluorescence at 460 nm (blue) in HEK293 cell free culture (AID 720681)
Summary of the method: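 Test compounds were pinned into cell-free culture medium (DMEM with 10% FBS) and fluorescence was read directly at Ex/Em 405/460 nm. Signals were expressed as fluorescence equivalents of triamterene, with DMSO vehicle as control.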

[13] = qHTS assay to test for compound auto fluorescence at 535 nm (green) in HEK293 cell free culture (AID 720682)
Summary of the method: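 Using fluorescein as calibrant, autofluorescence was quantified at 485/535 nm in cell-free DMEM containing 10% FBS after pintool addition of compound or vehicle.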

[14] = qHTS assay to test for compound auto fluorescence at 590 nm (red) in HepG2 cell free culture (AID 720684)
Summary of the method: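 Readout: intrinsic compound fluorescence at 590 nm emission after 540 nm excitation, scaled to Rose Bengal sodium. Matrix was cell-free MEM with 10% FBS; DMSO vehicle wells served as control.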

[15] = qHTS assay to test for compound auto fluorescence at 460 nm (blue) in HepG2 cell free culture (AID 720685)
Summary of the method: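 Cell-free plates of MEM plus 10% FBS received 23 nL compound or DMSO vehicle; blue-channel (405/460 nm) intensity scored against triamterene as reference fluorophore.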

[16] = qHTS assay to test for compound auto fluorescence at 460 nm (blue) in HepG2 cells (AID 720687)
Summary of the method: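 Cells (2,000/well in MEM with 10% FBS) attached overnight at 37 C, then were exposed to compound or DMSO for 1 hr at 37 C, 5% CO2. Fluorescence read at Ex/Em 405/460 nm, expressed as triamterene-equivalent signal.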

[17] = target: Glucocorticoid receptor (Homo sapiens) (UniProt P04150); test: qHTS assay to identify small molecule agonists of the glucocorticoid receptor (GR) signaling pathway (AID 720691; active = well fitted activation curve with a large enough effect in the signal ratio in the repeat runs, not every such curve was filed as active; the % refers to the signal ratio; note: potency is the fitted concentration of half-maximal effect)
Summary of the method: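 Agonist-mode qHTS in HeLa cells stably expressing a glucocorticoid-response-element beta-lactamase reporter. Fluorescence intensity read with FRET substrate (2 h, room temperature) after 18 h compound treatment at 37 C.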

[18] = target: Glucocorticoid receptor (Homo sapiens) (UniProt P04150); test: qHTS assay to identify small molecule antagonists of the glucocorticoid receptor (GR) signaling pathway (AID 720692; active = well fitted inhibition curve with a large enough effect in the signal ratio in the repeat runs, not every such curve was filed as active; the % refers to the signal ratio)
Summary of the method: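 Inhibition of dexamethasone-driven (5 nM final) beta-lactamase expression was measured in GRE-reporter HeLa cells over 18 h at 37C. Fluorescence was read after 2 h with the B/G FRET substrate at room temperature.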

[19] = qHTS assay to test for compound auto fluorescence at 590 nm (red) in HEK293 cell free culture (AID 720683)
Summary of the method: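 Tox21 10K library compounds were pinned into cell-free DMEM with 10% FBS and fluorescence was read at excitation 540 nm. Activity is expressed as Rose Bengal sodium equivalency.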

[20] = qHTS assay to test for compound auto fluorescence at 535 nm (green) in HepG2 cell free culture (AID 720686)

Sequence of Glucocorticoid receptor (Homo sapiens) (P04150 whole entry, looked up): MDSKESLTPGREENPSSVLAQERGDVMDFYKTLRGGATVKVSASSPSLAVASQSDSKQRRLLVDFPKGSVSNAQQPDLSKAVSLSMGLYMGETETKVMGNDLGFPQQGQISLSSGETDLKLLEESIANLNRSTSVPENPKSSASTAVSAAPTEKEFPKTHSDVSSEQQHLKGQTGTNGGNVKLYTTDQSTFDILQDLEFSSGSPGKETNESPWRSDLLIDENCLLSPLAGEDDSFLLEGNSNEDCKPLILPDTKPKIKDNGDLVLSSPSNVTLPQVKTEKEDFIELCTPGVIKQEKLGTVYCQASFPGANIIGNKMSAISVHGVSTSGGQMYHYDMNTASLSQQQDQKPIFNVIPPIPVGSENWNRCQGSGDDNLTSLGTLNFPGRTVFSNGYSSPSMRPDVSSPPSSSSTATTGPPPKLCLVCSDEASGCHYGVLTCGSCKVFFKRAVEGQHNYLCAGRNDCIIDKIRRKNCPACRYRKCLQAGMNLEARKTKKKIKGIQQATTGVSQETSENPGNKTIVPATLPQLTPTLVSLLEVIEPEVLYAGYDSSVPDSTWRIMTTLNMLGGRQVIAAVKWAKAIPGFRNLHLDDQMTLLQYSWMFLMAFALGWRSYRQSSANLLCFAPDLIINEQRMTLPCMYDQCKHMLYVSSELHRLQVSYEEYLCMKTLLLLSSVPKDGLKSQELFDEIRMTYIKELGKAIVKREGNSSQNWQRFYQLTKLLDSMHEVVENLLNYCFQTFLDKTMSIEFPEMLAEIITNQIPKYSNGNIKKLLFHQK

| SMILES | Potency [1] | Potency [2] | Potency [3] | Potency [4] | Potency [5] | Potency [6] | Potency [7] | Potency [8] | outcome [9] | Potency [10] | Potency [11] | Potency [12] | Potency [13] | Potency [14] | Potency [15] | Potency [16] | Potency [17] | Potency [18] | Potency [19] | Potency [20] |
| --- | --- | --- | --- | --- | --- | --- | --- | --- | --- | --- | --- | --- | --- | --- | --- | --- | --- | --- | --- | --- |
| Cc1ccc(S(=O)(=O)O)cc1C | inactive | inactive | inactive | inactive | inactive | inactive | inactive | inactive | inactive | inactive | inactive | inactive | inactive | inactive | inactive | inactive | inactive | inactive | – | – |
| CC(=O)OC(C)C | inactive | inactive | inactive | inactive | inactive | inactive | inactive | inactive | inactive | inactive | inactive | inactive | inactive | inactive | inactive | inactive | inactive | inactive | inactive | inactive |
| Cc1ccc2c(c1)C(=O)OC2=O | inactive | inactive | inactive | inactive | inactive | inactive | inactive | inactive | inactive | inactive | inactive | inactive | inactive | inactive | inactive | inactive | inactive | inactive | inactive | inactive |
| NCCS(=O)(=O)O | inactive | inactive | inactive | inactive | inactive | inactive and 7.13 µM (active) | inactive | inactive | inactive | inactive | inactive | inactive | inactive | inactive | inactive | inactive | inactive | inactive | inactive | inactive |
| CC1=CC(C)(C)Nc2ccccc21 | inactive | inactive | inactive | inactive | inactive | inactive and 59.5 µM (active) | inactive | inactive | inactive | inactive | inactive | inactive | inactive | inactive | inactive | inactive | – | – | – | inactive |
| Cc1ccc(S(=O)(=O)NCl)cc1 | inactive | inactive | inactive | inactive | inactive | inactive | inactive | inactive | inactive | inactive | inactive | inactive | inactive | inactive | inactive | inactive | inactive | inactive | inactive | inactive |
| CC(C)(Oc1ccc(Cl)cc1)C(=O)O | inactive | inactive | inactive | inactive | inactive | inactive | inactive | inactive | inactive | inactive | inactive | inactive | inactive | inactive | inactive | inactive | inactive | inactive | – | inactive |
| COc1ccc(C(=O)c2ccccc2O)c(O)c1 | inactive | inactive | inactive | inactive | inactive | 8.04 µM (active) and 8.61 µM (active) | inactive | inactive | inactive | inactive | inactive | inactive | inactive | inactive | inactive | inactive | inactive | inactive | – | inactive |
| O=S1(=O)CCCO1 | inactive | inactive | inactive | inactive | inactive | inactive | inactive | inactive | inactive | inactive | inactive | inactive | inactive | inactive | inactive | inactive | inactive | inactive | inactive | inactive |
| C=CCOC(=O)C(=C)C | inactive | inactive | inactive | inactive | inactive | inactive | inactive | inactive | inactive | inactive | inactive | inactive | inactive | inactive | inactive | inactive | inactive | inactive | – | – |
| Brc1nc2ccccc2s1 | inactive | inactive | inactive | inactive | inactive | inactive | inactive | inactive | inactive | inactive | inactive | inactive | inactive | inactive | inactive | inactive | inactive | inactive | inactive | – |
| OC[C@@H](O)[C@@H](O[C@@H]1O[C@H](CO)[C@H](O)[C@H](O)[C@H]1O)[C@H](O)[C@@H](O)CO | inactive | inactive | inactive | inactive | inactive | inactive | inactive | inactive | inactive | inactive | inactive | inactive | inactive | inactive | inactive | inactive | – | – | inactive | inactive |
| c1ccc2c(c1)ccc1cc3c(ccc4ccccc43)cc12 | 12.1 µM (active) | 853 nM (active) and 959 nM (active) | inactive | inactive | inactive | inactive | inactive | inactive | inactive | inactive | inactive | inactive | inactive | inactive | inactive | inactive | inactive | inactive | inactive | – |
| ClC/C=C/CCl | inactive | inactive | inactive | inactive | inactive | inactive | inactive | inactive | inactive | inactive | inactive | inactive | inactive | inactive | inactive | inactive | – | – | – | – |
| C[C@]12C=CC(=O)C=C1CC[C@H]1[C@@H]3C[C@@H](O)[C@](O)(C(=O)CO)[C@@]3(C)C[C@H](O)[C@@]12F | inactive | inactive | inactive | inactive | inactive | inactive | inactive | inactive | inactive | inactive | inactive | inactive | inactive | inactive | inactive | inactive | 301 nM (active) and 61.6 nM (active) | – | – | inactive |

Source: PubChem BioAssay (Tox21)
